We go through eight molecules from PubChem BioAssay (NCI).

Among the test systems are NCI-H23 lung; NCI-H226 lung; NCI-H322M lung; HOP-62 NSCLC; NCI-H460 lung; HOP-92 NSCLC; A549/ATCC NSCLC; 786-0 renal; DU-145 prostate; K-562 leukemia; MALME-3M melanoma; MDA-MB-231 breast; RXF 393 renal; SF-268 CNS; SF-295 CNS; SF-539 CNS; UACC-257 melanoma; M14 melanoma; COLO 205 colon; NCI-H522 lung.
Holding throughout (test): NCI-60 one-dose screen, 48 h (100 = growth as untreated, 0 = no growth, -100 = all killed)
What all share (conditions): 10 µM unless noted

The panel holds about 83,000 compounds, 20% with a hit somewhere; the sample as a whole holds those more often.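 Each cell line was grown in a 96-well plate and treated with one concentration of compound for 48 hours. Values below 10 were considered active.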 Values without a mark were called inactive. Calls of active or inactive are those of the source.

`O=c1c2cc(F)ccc2sc2c(NCCCN3CCCC3)nc3ccccc3c12`: the growth was 64.2% in the assay on NCI-H23 lung; 79.2% with NCI-H226 lung; 64.1% with NCI-H322M lung; 63.5% with HOP-62 NSCLC; 12% with NCI-H460 lung; 25.1% in the assay on HOP-92 NSCLC. For the same molecule, the growth with A549/ATCC NSCLC is 52.8%; in the assay on 786-0 renal, 37.1%; with DU-145 prostate, 60.1%; in the assay with K-562 leukemia, -29.7% (active); in the assay on MALME-3M melanoma, 26.5%; with MDA-MB-231 breast, 21.1%. In addition, the growth was 22.7% in the assay with RXF 393 renal; 47.6% with SF-268 CNS; 55.1% in the assay with SF-295 CNS; 65.3% in the assay with SF-539 CNS; 54.2% in the assay with UACC-257 melanoma; -64.2% (active) in the assay on M14 melanoma.
Take `COc1ccc(N=C(c2ccccc2)C2C(=O)c3ccccc3C2=O)cc1`: the growth was 99.4% with NCI-H23 lung; 96.8% in the assay with NCI-H226 lung; 105% with NCI-H322M lung; 97% in the assay on HOP-62 NSCLC; 96.4% with NCI-H460 lung; -11.2% (active) in the assay with HOP-92 NSCLC. The growth was 93.6% with A549/ATCC NSCLC; 97.3% with 786-0 renal; 102% with COLO 205 colon; 99.8% in the assay on DU-145 prostate; 75.4% in the assay on K-562 leukemia; 103% with MALME-3M melanoma. The growth in the assay on MDA-MB-231 breast was 103%; with RXF 393 renal, 72.1%; with SF-268 CNS, 97.7%; in the assay on SF-295 CNS, 67.2%; in the assay with SF-539 CNS, 72.3%; with UACC-257 melanoma, 93.8%. Further, the growth in the assay with M14 melanoma is 92%.
On to `COc1cccc(-c2nn(-c3ccccc3)cc2-c2ccnc(NCCNC(=O)Nc3ccccc3)c2)c1`, for which the growth is 62.5% with NCI-H23 lung; 63.9% with NCI-H226 lung; 89.8% in the assay on NCI-H322M lung; 58.7% with HOP-62 NSCLC; 33% with HOP-92 NSCLC; 47.6% in the assay on NCI-H522 lung. Also, the growth in the assay with A549/ATCC NSCLC was 30.4%; in the assay on 786-0 renal, 43.2%; with COLO 205 colon it was 50.4%; in the assay on DU-145 prostate, 65.9%; with K-562 leukemia, 28.2%; in the assay with MALME-3M melanoma, 77.8%. Further, the growth was 47.9% with MDA-MB-231 breast; 63.5% in the assay on RXF 393 renal; 60.9% in the assay on SF-268 CNS; 54.4% in the assay with SF-295 CNS; 83.6% in the assay on SF-539 CNS; 42.9% in the assay with UACC-257 melanoma. In addition, the growth with M14 melanoma was 35.7%.
As to `C=CC(=O)Nc1cccc(Oc2nccc(Nc3nnc(C4CC4)s3)n2)c1`, the growth in the assay on NCI-H23 lung was 97.1%; in the assay with NCI-H226 lung, 101%; with NCI-H322M lung, 105%; in the assay on HOP-62 NSCLC, 110%; in the assay on HOP-92 NSCLC it was 66.1%; with NCI-H522 lung, 86.8%. The growth with A549/ATCC NSCLC was 103%; with 786-0 renal, 86.6%; in the assay with COLO 205 colon, 107%; with DU-145 prostate it was 94.5%; with K-562 leukemia it was 81.9%; in the assay on MALME-3M melanoma it was 111%. Besides, the growth with MDA-MB-231 breast was 67.1%; with RXF 393 renal, 86.1%; in the assay on SF-268 CNS, 89.8%; in the assay with SF-295 CNS it was 104%; with SF-539 CNS it was 89.1%; with UACC-257 melanoma, 105%. Besides, the growth in the assay on M14 melanoma was 113%.
For the molecule `COc1ccc(N=Nc2ccc(O)c(=O)cc2)cc1`, the growth with NCI-H23 lung is 2.37% (active); with NCI-H226 lung it was 4.29% (active); with NCI-H322M lung, 25.2%; with HOP-62 NSCLC it was 19.1%; in the assay with HOP-92 NSCLC it was 19.4%; with NCI-H522 lung it was 0.606% (active). Besides, the growth is 5.6% (active) in the assay with A549/ATCC NSCLC; 19.5% in the assay on 786-0 renal; 26.3% with COLO 205 colon; 19.3% in the assay with DU-145 prostate; 2.95% (active) in the assay with K-562 leukemia; 9.91% (active) with MALME-3M melanoma. The growth is 17.5% with MDA-MB-231 breast; 29.7% in the assay with RXF 393 renal; 22.3% in the assay with SF-268 CNS; 10.2% with SF-295 CNS; -5.77% (active) in the assay on SF-539 CNS; 7.51% (active) with UACC-257 melanoma. Besides, the growth in the assay with M14 melanoma is 13%.
For `c1ccc2cc3nc4cc5ccccc5cc4nc3cc2c1`, the growth with NCI-H23 lung is 88.8%; in the assay with NCI-H226 lung, 97.3%; in the assay on NCI-H322M lung it was 109%; in the assay on HOP-62 NSCLC it was 83.5%; in the assay with HOP-92 NSCLC it was 94.3%; in the assay on NCI-H522 lung, 99%. The growth was 88.4% in the assay on A549/ATCC NSCLC; 108% with 786-0 renal; 77.7% with COLO 205 colon; 110% in the assay on DU-145 prostate; 95.1% in the assay on K-562 leukemia; 134% in the assay on MALME-3M melanoma. In addition, the growth in the assay with MDA-MB-231 breast is 86.6%; in the assay on RXF 393 renal, 137%; in the assay on SF-268 CNS, 97.7%; with SF-295 CNS, 134%; in the assay with SF-539 CNS, 108%; with UACC-257 melanoma, 98.2%. Besides, the growth in the assay on M14 melanoma was 101%.
Consider `N/C(=N\c1nc2ccccc2s1)NC(=O)Nc1cccc(Cl)c1`, for which the growth with NCI-H23 lung is 59.4%; in the assay on NCI-H226 lung it was 55.3%; in the assay with NCI-H322M lung, 53.3%; in the assay on HOP-62 NSCLC it was 36.8%; in the assay on HOP-92 NSCLC it was 51.6%; in the assay with NCI-H522 lung, 17.1%. The growth in the assay on A549/ATCC NSCLC is 40.4%; in the assay with 786-0 renal it was 34.8%; in the assay on COLO 205 colon it was 26.2%; with DU-145 prostate, 52.4%; in the assay on K-562 leukemia, 13.9%; in the assay on MALME-3M melanoma it was 42.6%. For the same molecule, the growth was 59.4% with MDA-MB-231 breast; 68.6% with RXF 393 renal; 55.9% in the assay on SF-268 CNS; 40% with SF-295 CNS; 2.83% (active) with SF-539 CNS; 48.9% in the assay on UACC-257 melanoma. In the assay with M14 melanoma, the growth was 10.3%.
Take `C=C1C(=O)O[C@H]2[C@H]1CC/C(COC(=O)C(=O)c1cn(C)c3ccc(OC)cc13)=C\CC[C@@]1(C)O[C@@H]21`: the growth in the assay on NCI-H23 lung is -36.1% (active); in the assay with NCI-H226 lung, -67.5% (active); with NCI-H322M lung, -62.2% (active); in the assay on HOP-62 NSCLC, -45.9% (active); in the assay on HOP-92 NSCLC, -72.3% (active); in the assay with NCI-H522 lung, -61.4% (active). For the same molecule, the growth was -62% (active) in the assay with A549/ATCC NSCLC; -87.4% (active) in the assay on 786-0 renal; -57% (active) in the assay with COLO 205 colon; -79% (active) with DU-145 prostate; 2.97% (active) with K-562 leukemia; -74.8% (active) with MALME-3M melanoma. Besides, the growth in the assay on MDA-MB-231 breast is -58.4% (active); with RXF 393 renal it was -94.8% (active); in the assay with SF-268 CNS, -40.6% (active); with SF-295 CNS, 10.2%; in the assay on SF-539 CNS, -66.9% (active); in the assay with UACC-257 melanoma, -72.1% (active). The growth in the assay with M14 melanoma is -77.3% (active).
